Source: PubChem BioAssay
HP1b chromo inh = inhibitors of HP1-beta chromodomain binding to methylated histone tails; P83916; AlphaScreen HP1-beta / biotin-H3K9me3 peptide binding; Potency, µM (doses to about 114 µM), inactives show at the highest dose activity change, negative = inhibition, hits mostly inhibitors; hit rate 0.56% among 390,000; further: nearly all actives have a fitted effect of over 70% in size
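AlphaScreen: HP1-beta (50 nM) preformed 30 min with biotin-H3(1-18)K9me3 peptide (50 nM) in PBS pH 7.4, 0.01% Tween-20. Compound added for 30 min at RT, then streptavidin donor/nickel chelate acceptor beads (10 ug/mL) for 30 min.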
VDR inhibitor = blocks the human vitamin D receptor | VDR-SRC2-3 peptide fluorescence polarization, 2 h | AID 504847 | Potency, µM, for the others: max response, negative = inhibition, usual class: inhibitors | hit rate 0.93% among 400,000; further: on the % scale 0 is the no-effect control and ±100 the full control effect
Target sequence (P11473 whole entry, looked up): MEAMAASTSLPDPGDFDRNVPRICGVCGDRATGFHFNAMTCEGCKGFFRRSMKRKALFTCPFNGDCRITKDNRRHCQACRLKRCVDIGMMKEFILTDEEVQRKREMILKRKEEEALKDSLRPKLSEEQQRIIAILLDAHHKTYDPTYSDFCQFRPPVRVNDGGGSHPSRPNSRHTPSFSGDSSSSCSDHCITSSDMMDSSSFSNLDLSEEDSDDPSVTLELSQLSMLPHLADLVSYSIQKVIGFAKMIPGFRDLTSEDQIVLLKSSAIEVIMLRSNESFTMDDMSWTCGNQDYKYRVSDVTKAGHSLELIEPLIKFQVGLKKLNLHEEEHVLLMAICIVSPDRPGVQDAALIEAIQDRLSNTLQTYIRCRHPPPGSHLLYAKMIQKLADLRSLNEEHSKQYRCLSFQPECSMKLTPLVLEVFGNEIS
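Fluorescence polarization assay of small-molecule disruption of VDR binding to coregulator peptide SRC2-3. Compounds and controls pin-transferred, then read after 2 h incubation at ambient room temperature.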
PLK1 PBD inh = inhibitors of human PLK1 polo-box domain binding | Plk1 PBD binding of FITC phosphopeptide, fluorescence polarization | Potency, µM, without a hit: max response, negative = inhibition, usual class: inhibitors | hit rate 2.8% among 360,000 | AID 720504; further: series mostly up to about 57 µM; on the % scale 0 is the no-effect control and ±100 the full control effect; nearly all actives have a fitted effect of over 65% in size
G9a inh = G9a (human) methyltransferase inhibition | G9a H3K9 monomethylation, AlphaScreen, 2 h | Potency, µM (doses to about 102 µM), for the others: top-dose activity, negative = inhibition, usual class: inhibitors | hit rate 8.8% among 350,000 | AID 504332; further: on the % scale 0 is the no-effect control and ±100 the full control effect; nearly all actives have a fitted effect of over 75% in size
Target sequence (Q96KQ7 913-1193 limits assumed): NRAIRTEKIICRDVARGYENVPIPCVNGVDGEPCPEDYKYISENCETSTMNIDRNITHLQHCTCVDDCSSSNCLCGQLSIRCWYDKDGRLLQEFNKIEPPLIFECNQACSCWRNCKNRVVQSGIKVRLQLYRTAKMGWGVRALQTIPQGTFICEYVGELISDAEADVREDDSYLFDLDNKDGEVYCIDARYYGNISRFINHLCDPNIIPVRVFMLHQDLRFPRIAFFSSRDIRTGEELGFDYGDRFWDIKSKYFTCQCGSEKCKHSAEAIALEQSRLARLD
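Compounds were preincubated with 20 nM G9a for 15 min, after which biotinylated H3K9 peptide (500 nM) and SAM (20 uM) started a 2 h room-temperature reaction. Monomethylated product was quantified by antibody-based AlphaScreen chemiluminescence.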
JMJD2A Tudor = JMJD2A Tudor domain (human) inhibition | O75164 | AlphaScreen JMJD2A-Tudor / H3K4me3 peptide binding | Potency, µM (series often up to 114 µM), without a hit: at the top dose activity change, negative = inhibition, usual class: inhibitors | hit rate 4.4% among 390,000 | AID 504339; further: on the % scale 0 is the no-effect control and ±100 the full control effect; nearly all actives have a fitted effect of over 50% in size
BAZ2B inh = inhibitors of human BAZ2B bromodomain; Potency, µM (titrated, usually from 114 µM), inactives show at the highest dose activity change, negative = inhibition, most hits filed as inhibitors; hit rate 4.4% among 360,000; Q9UIF8; AlphaScreen BAZ2B-H3K14Ac peptide displacement; further: on the % scale 0 is the no-effect control and ±100 the full control effect; nearly all actives have a fitted effect of over 60% in size
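Compounds, titrated to a top concentration of 110 uM, were incubated 30 min at room temperature with preformed BAZ2B/acetyl-K14 H3 peptide complex (50 nM each). Proximity signal was measured by AlphaScreen after 20 min with beads.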
Numbers without * were called inactive; ? = inconclusive; nt = no result shown; [ ] = dose if it differs, or a comment. The list is not random: actives were taken first. Their share in the collection is about 11%. The call rests on the fitted dose curve; in most records, active means well fitted curve in the direction sought with a large enough effect; inconclusive means small, poorly fitted or top-dose-only effect, or another doubt; inactive means no such curve, though single readings can be large; an effect the other way counts as inactive or inconclusive. Potency means the concentration at half of the fitted maximal effect.

SMILES | HP1b chromo inh | VDR inhibitor | PLK1 PBD inh | G9a inh | JMJD2A Tudor | BAZ2B inh
Cc1cc(-c2ccco2)n2c(nc3ccccc32)c1C#N | 0% | -20% | 11µM* | ? | -13%[11.4 µM] | 9%
CCn1c(SCc2nc3ccccc3s2)nnc1-c1ccccc1 | 38% | 14% | -9% | ? | -10% | -5%
O=c1oc2ccc(Cl)cc2nc1/C=C(\O)c1ccco1 | 21% | -23% | 62% | 8.9µM* | 89µM* | 35µM*
NC(N)=Nc1ccc(C=C2C=Cc3ccccc32)cc1 | -25% | -3% | -1% | nt | ? | nt
O=S(=O)(c1cccc(Br)c1)N1CCN(CCc2ccccc2)CC1 | 90% | -1% | -4% | 11% | 12% | 4%
COCCn1nnnc1CN1CCC(O)(c2cccc(C(F)(F)F)c2)CC1 | 23% | 15% | -8% | 79µM* | -16% | -15%
O=C(NCCCn1ccnc1)C(=O)NCC1OCCCN1S(=O)(=O)c1ccccc1 (stereo not drawn) | 12% | ? | -11% | 17%[59 µM] | -9% | 14µM*
COc1ccccc1N1CCN(CCCCNC(=O)c2ccc(-c3ccc(C(C)=O)cc3)cc2)CC1 | nt | 0% | nt | 30%[59 µM] | nt | nt
Cc1cc(C(=O)CN2CCCC2)c(C)n1-c1ccc(Cl)cc1 | 5% | -27% | -15% | 50µM* | -33% | -39%
Cc1ccc(Cn2c(CN3CCN(c4cccc(Cl)c4)CC3)nc3c2c(=O)n(C)c(=O)n3C)cc1 | 6% | 6% | nt | ? | ? | nt
O=C(NCCc1ccccc1)C1CCN(Cc2cc3ccccc3n2Cc2cccc(Cl)c2)CC1 | -5% | 5% | nt | 10%[59 µM] | -20% | -11%
COc1ccccc1CNC(=O)CCCCn1c(=O)c2ccccc2n(Cc2ccccc2C)c1=O | 17% | -4% | nt | -21%[59 µM] | 3% | ?
CSc1cccc(NC(=O)C2C3C=CC4(O3)C2C(=O)N(CCCN2CCOCC2)C4C(=O)NC2CCCCC2)c1 (stereo not drawn) | -9% | 4% | -14% | 45µM* | -17% | -21%
CSc1nnc(N2C(=O)C(O)=C(C(=O)c3ccco3)C2c2cccc(Cl)c2)s1 (stereo not drawn) | 33% | 6% | ? | nt | ? | 79µM*
COc1ccccc1C1CC(c2cccs2)=Nc2ccccc2S1 (stereo not drawn) | 1% | -20% | -18% | 4%[12.7 µM] | -34% | -35%
COc1cc(C)ccc1OCCOCCN(C)Cc1ccccc1 | ? | -6% | -13% | ? | 3.2µM* | ?
Fc1ccccc1NC(=S)NCCc1ccccc1 | 76% | -22% | 3µM* | 15%[59 µM] | -21%[11.4 µM] | -1%
CNC(=S)Nc1cccc(Cl)c1C | 36% | -18% | -14% | -1% | -15% | -16%
CCOc1ccc(/C=C/c2[nH]c(=O)[nH]c(=O)c2[N+](=O)[O-])cc1 | 1% | ? | -6% | ? | -7% | -32%
COc1cc(C=NN2CCCCC2)cc(OC)c1OC | nt | nt | 1% | nt | nt | nt
CCOC(=O)c1c(NC(=S)Nc2ccc(OC)cc2)sc2c1CCCCC2 | ? | -17% | -27% | ? | -34%[57.1 µM] | -32%
Cc1cc(C)c2nc(NC(=O)c3ccc(S(=O)(=O)N4CCCC4)cc3)sc2c1 | 17%[57 µM] | -3% | nt | 12%[59 µM] | -14% | 0%
Cc1cc(C)c(OCCCON2C(=O)CCC2=O)c(Br)c1 | 51% | -5% | -11% | 1%[12.7 µM] | -4% | 5%
CCOC(=O)c1sc(N2N=C(C)C(N=Nc3cccc(C)c3)C2=O)nc1C (stereo not drawn) | -1% | 7% | -8% | 50µM* | -26%[11.4 µM] | -33%
O=C(Nc1ccc(Nc2ccncc2)cc1)c1ccc(Nc2ccnc3ccc([N+](=O)[O-])cc23)cc1 | -28% | 6% | 0% | nt | 100µM* | -19%
SMILES | HP1b chromo inh | VDR inhibitor | PLK1 PBD inh | G9a inh | JMJD2A Tudor | BAZ2B inh
COC(=O)c1nn(-c2ccccc2)c(Cl)c1/C=N/OCc1ccc(Cl)cc1Cl | 29% | 6% | 3% | 26% | 11% | -9%
CCCC(=O)Nc1nnc(-c2ccc(Cl)s2)o1 | 61% | -3% | -3% | -10% | -28% | ?
Cc1ccc(-c2cc(C)nc3ncnn23)cc1 | 37% | -13% | 2% | 5% | 7% | -1%
C[C@@H]1CN([C@H](C)CO)C(=O)CCCn2nncc2CO[C@H]1CN(C)Cc1ccc2c(c1)OCO2 | nt | nt | -4% | nt | nt | nt
CC(C)N1CCc2c(sc(NC(=O)c3ccc(S(=O)(=O)N4CCOCC4)cc3)c2C#N)C1 | 15% | -4% | 22% | 32µM* | -16% | -4%
O=C(CN1C(=O)C2CCCCC2C1=O)Nc1cccc(C(F)(F)F)c1 (stereo not drawn) | 39% | -21% | 2% | nt | -8% | nt
CN1C(=O)Cc2cc(S(=O)(=O)Nc3ccc(N4CCOCC4)cc3)ccc21 | 7% | 2% | 0% | 79µM* | -16% | -20%
O=S(=O)(c1ccccc1)N1CCN(c2nccc(-c3cccs3)n2)CC1 | nt | nt | nt | nt | -5% | nt
O=c1cc(O)cc(/C=C/c2ccc(O)c(O)c2)o1 | nt | ? | nt | 4µM* | nt | nt
CC1=NN(c2ccc(C(=O)O)c(N)c2)C(=O)C1 | 71µM* | -1% | -9% | 4.5µM* | 50µM* | 40µM*
CN(C(=O)c1cccc(NC(=O)Cc2ccc(NC(=O)C3CCN(C(=O)CCc4ccccc4)CC3)cc2)c1)C1CCCCC1 | 40% | -3% | -4% | nt | -16% | nt
C[C@H](CO)N1C[C@H](C)[C@@H](CN(C)Cc2ccccn2)Oc2ncc(-c3ccccc3)cc2C1=O | nt | nt | -8% | nt | nt | nt
CCOC(=O)c1[nH]n(-c2ccc(Cl)cc2)c(=O)c1C | ? | -21% | -9% | ? | 71µM* | ?
CC(C)(C)C1CCC(=NOC(=O)c2ccc(F)cc2)CC1 (stereo not drawn) | 72% | -8% | -19% | 76% | 45% | 24%
CN1CCc2c(sc(NC(=O)Cc3ccccc3)c2C#N)C1 | 4% | -11% | ? | 45µM* | -17% | -10%
CC(C)(C)c1cc(=O)[nH]c(SCc2ccccc2Cl)n1 | 44% | -2% | -20% | 9% | 5% | -14%
CC(Sc1nnc(-c2ccc(Cl)cc2Cl)n1Cc1ccccc1)C(=O)Nc1nccs1 (stereo not drawn) | ? | ? | ? | -38%[59 µM] | 79µM* | -7%
Cc1ccc(CN2C(=O)C(Cc3ccccc3)Nc3ncnc(N4CCN(c5ccccc5)CC4)c32)cc1 (stereo not drawn) | 52% | 17% | -2% | 7%[2.33 µM] | -30% | -33%
CN(C)NC1=CC(=[N+]2CCCC2)CC(C)(C)C1 | 7% | -2% | -1% | ? | -18% | -11%
